We go through 21 compounds from PubChem BioAssay (NCI).

This is part of a sample that, as a whole, favours compounds with a hit. Of some 79,000 tested, about 15% had one in any assay. A number with no mark means an inactive call. The source made the active and inactive calls. No stated cut-off is given here; in the data, active means growth inhibition above about 70%; inactive means the rest. Where a SMILES comes first, the peptide text is derived from it. The star is where a group is joined. Cbz = O=C(OCc1ccccc1)*

A short description of assay [1]: NCI Yeast Anticancer Drug Screen. Data for the rad50 strain (AID 155).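 Further: 0% = growth of vehicle-only cultures of the same strain.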 As to conditions: S. cerevisiae rad50 strain growth inhibition; at 50.0 µM; active compounds read high. The procedure, abridged: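 Compounds were tested on a yeast strain with an engineered DNA damage repair alteration; the reported value is growth inhibition normalised to vehicle treatment.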
Assay [2] is described as follows: NCI Yeast Anticancer Drug Screen. Data for the mec2-1 strain (AID 157). The conditions noted are these: S. cerevisiae mec2-1 strain, at 50.0 µM, active compounds read high. Put shortly: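 Yeast mec2-1 mutant treated with compound. Readout: growth inhibition vs vehicle controls.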
Assay [3] can be described thus: NCI Yeast Anticancer Drug Screen. Data for the sgs1 mgt1 strain (AID 161).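 Further: 0% = growth of cultures given vehicle only.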 The conditions noted are these: S. cerevisiae sgs1 mgt1 strain, at 50.0 µM, active compounds read high. Put shortly:
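Test agents were incubated with a DNA-repair-mutant yeast strain. Growth was then read and compared against vehicle-treated controls.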

Assay [4] can be described thus: NCI Yeast Anticancer Drug Screen. Data for the cln2 rad14 strain (AID 165).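 Further: 0% = growth equal to vehicle treated cultures.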 As to conditions: S. cerevisiae cln2 rad14 strain, at 50.0 µM, active compounds read high. The procedure, abridged:
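cln2 rad14 yeast strain; compound exposure; growth inhibition read vs vehicle controls.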

Assay [5] is described as follows: NCI Yeast Anticancer Drug Screen. Data for the bub3 strain (AID 167). As to conditions: S. cerevisiae bub3 mutant strain, at 50.0 µM, active compounds read high. Put shortly: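 Growth of a checkpoint-deficient yeast mutant is measured after compound exposure. Values represent inhibition relative to vehicle.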
Assay [6] in a line: NCI Yeast Anticancer Drug Screen. Data for the mlh1 rad18 strain (AID 175). As to conditions: S. cerevisiae mlh1 rad18 strain growth inhibition; at 50.0 µM; active compounds read high. Put shortly:
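Yeast w/ defined DNA-repair lesions; compound exposure; growth vs vehicle controls → % inhibition.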

For the compound `N#CC1(c2ccccc2)OC1(C#N)c1ccccc1` (stereo unspecified), the growth inhibition in assay [1] is 3.1%; in assay [2], -14.6%; in assay [3] it was -4.8%; in assay [4], -22.2%; in assay [5], -11.2%; in assay [6] it was -7.6%.
For the compound `c1ccc([P+](c2ccccc2)(c2ccccc2)C2c3ccccc3CCc3ccccc32)cc1`, the growth inhibition was 99.6% (active) in assay [1]; 99.8% (active) in assay [2]; 99.5% (active) in assay [3]; 99.5% (active) in assay [4]; 99.4% (active) in assay [5]; 99.6% (active) in assay [6].
For `CCC(CC)(C[NH-])C[NH-].[Cl][Pt+2][Cl]`, the growth inhibition in assay [1] was 10%; in assay [2], 41.7%; in assay [3], 10%; in assay [4] it was 16.2%; in assay [5] it was 18.2%; in assay [6] it was -7.95%.
As for `Cc1ccc(Cl)cc1N`, the growth inhibition in assay [1] is 11.8%; in assay [2] it was 31.1%; in assay [3], 8.25%; in assay [4] it was -27%; in assay [5], 0.85%; in assay [6], 18.8%.
For `Cc1cc(C)c2c(c1)C(=O)c1ccccc1C2=O`, the growth inhibition in assay [1] is 42.6%; in assay [2], 47.1%; in assay [3], 47.4%; in assay [4] it was 38%; in assay [5] it was 30.9%; in assay [6], 58.8%.
In the case of `CCOC(=O)CN=NNc1ccc([N+](=O)[O-])cc1`, the growth inhibition in assay [1] was 10.3%; in assay [2], 8.85%; in assay [3], -3.5%; in assay [4], -42.2%; in assay [5], 21.1%; in assay [6], 7.7%.
With `CC(=O)Oc1ccccc1-c1cc2ccccc2oc1=O`, the growth inhibition in assay [1] is -20.2%; in assay [2], 20.8%; in assay [3], 0.85%; in assay [4], 5.15%; in assay [5], 38.8%; in assay [6], 11.8%.
Turning to `CCOC(=O)C1=NN(c2ccc(C)cc2)C2=CC(C)=NN(C)C(=S)N21`, the growth inhibition was -18.1% in assay [1]; -7.3% in assay [2]; -21.8% in assay [3]; -13.6% in assay [4]; 7.1% in assay [5]; -49.3% in assay [6].
Take `CCN1CCCC(Nc2nc(Nc3ccc(Cl)c(Cl)c3)nc3ccc(Cl)cc23)C1` (stereo unspecified): the growth inhibition in assay [1] is 99.2% (active); in assay [2], 99.7% (active); in assay [3] it was 99.7% (active); in assay [4], 99.5% (active); in assay [5], 99.4% (active); in assay [6], 99.5% (active).
Turning to `O=C(NC(Cc1ccccc1)C(=O)N1CCCC1C(=O)O)OCc1ccccc1` (stereo not drawn) (Cbz-Phe-Pro-OH; configuration not given here), the growth inhibition is 7.75% in assay [1]; 2.55% in assay [2]; -7.05% in assay [3]; -13.9% in assay [4]; -1.75% in assay [5]; 5.05% in assay [6].
Take `O=Cc1ccc(N2CCCCC2)cc1`: the growth inhibition is 4.05% in assay [1]; 7.95% in assay [2]; -13.2% in assay [3]; -24.2% in assay [4]; -8.25% in assay [5]; -4.45% in assay [6].
Take `CC1=CC[C@@H](Br)C(C)(C)[C@]12CC[C@]1(C)O[C@@H]1C2`: the growth inhibition in assay [1] is 3.15%; in assay [2], -33.6%; in assay [3] it was -12.6%; in assay [4] it was 2.55%; in assay [5], -23.6%; in assay [6], -13.6%.
Turning to `O=C1OC2CCCC[C@@H]2C2C[C@]34CCCCC3[C@@H](C(=O)O4)C12` (stereo partly specified), the growth inhibition in assay [1] is 23.1%; in assay [2], -6.85%; in assay [3], 9.9%; in assay [4], 15.6%; in assay [5], 12%; in assay [6] it was 42.7%.
In the case of `CC(=O)Nc1cc2c(cc1Cl)-c1cc(Cl)c(Cl)cc1C2=O`, the growth inhibition in assay [1] is -18.1%; in assay [2], -2.55%; in assay [3], -9.85%; in assay [4], -25.1%; in assay [5], -20.7%; in assay [6] it was -17.5%.
As for `C=CCOCOC(C)C(=O)OCC` (stereo unspecified), the growth inhibition in assay [1] is -10.5%; in assay [2], 6.6%; in assay [3] it was -8.35%; in assay [4] it was -26.7%; in assay [5] it was -9.2%; in assay [6], 6.45%.
For `CC(=O)OCCOCNC(=S)NN`, the growth inhibition was -7.55% in assay [1]; 7.8% in assay [2]; 11.2% in assay [3]; -16.3% in assay [4]; -3.95% in assay [5]; -4.8% in assay [6].
On to `O=C(CCl)NCCc1ccccc1`, for which the growth inhibition in assay [1] was 17.5%; in assay [2], 5.6%; in assay [3], -0.4%; in assay [4], 12.8%; in assay [5] it was 24.8%; in assay [6], 1.1%.
For `COC(=N)/C(C#N)=N/C1OCC(O)C(O)C1O` (stereo unspecified), the growth inhibition in assay [1] is 5.65%; in assay [2], -21.1%; in assay [3], 2.15%; in assay [4], -31.6%; in assay [5] it was 0.35%; in assay [6], 0.45%.
Take `CCCCCC(C(O)C#N)C(O)(C(F)(F)F)C(F)(F)F` (stereo unspecified): the growth inhibition is 94.7% (active) in assay [1]; 80.7% (active) in assay [2]; 58.8% in assay [3]; 80.6% (active) in assay [4]; 86.2% (active) in assay [5]; 98% (active) in assay [6].
For the compound `CC(=O)OC1Cc2ccccc2C(OC(C)=O)Cc2ccccc21` (stereo unspecified), the growth inhibition in assay [1] was 29.6%; in assay [2], 7.4%; in assay [3], -1.25%; in assay [4], 1.6%; in assay [5], 18.4%; in assay [6] it was 0.05%.
For `COc1ccc(/C=N/NC(=O)c2ccc(N)cc2)c(OC)c1`, the growth inhibition is 5.7% in assay [1]; 9.4% in assay [2]; 10% in assay [3]; -0.9% in assay [4]; 14.2% in assay [5]; 13% in assay [6].
